Compounds with a hit are over-represented: about 3.8% of the library has one in this group of screens.
KCNH2 3.1 inh – KCNH2 3.1 (human) potassium channel inhibition | U2OS KCNH2 3.1, thallium flux FluxOr; hits give low values | activity change, % (tested at about 1.8 µM) | hit rate 0.95% among 340,000;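 active = maximum activity change below -70%; inconclusive = maximum activity change from -70% to -50%; inactive = maximum activity change above -50%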;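 also: thallium influx rate constant from kinetic fluorescence after stimulation buffer; % is scaled to controls: 0 for no effect and ±100 for the full control effect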
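U2OS cells transduced with KCNH2 3.1 mutant virus (1.77 x 10^8 /mL, 4 h), plated overnight at 37 C, loaded 45 min with FluxOr dye plus Red40 quencher. Thallium flux rate constant from kinetic reads after stimulation buffer, normalised to controls.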
VDR inh – blocks the human vitamin D receptor; P11473; VDR-SRC2-3 peptide fluorescence polarization, 2 h; Potency, µM, without a hit: max response, negative = inhibition, usual class: inhibitors; hit rate 0.93% among 400,000; AID 504847; also: potency is read from the fitted curve at half-maximal effect; % is scaled to controls: 0 for no effect and ±100 for the full control effect
Target sequence (P11473 whole entry, looked up): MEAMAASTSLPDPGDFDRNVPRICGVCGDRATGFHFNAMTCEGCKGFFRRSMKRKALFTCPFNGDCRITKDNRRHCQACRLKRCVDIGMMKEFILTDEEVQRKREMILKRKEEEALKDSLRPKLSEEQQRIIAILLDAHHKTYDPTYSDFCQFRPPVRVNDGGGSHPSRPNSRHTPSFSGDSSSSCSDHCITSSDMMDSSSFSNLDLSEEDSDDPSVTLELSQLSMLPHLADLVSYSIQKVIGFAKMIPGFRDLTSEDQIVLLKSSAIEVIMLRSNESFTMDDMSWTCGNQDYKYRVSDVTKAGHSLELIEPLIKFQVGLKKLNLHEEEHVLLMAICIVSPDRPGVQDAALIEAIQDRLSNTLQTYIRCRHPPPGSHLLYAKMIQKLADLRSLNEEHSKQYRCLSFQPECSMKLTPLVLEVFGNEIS
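The screen uses fluorescence polarization to detect compounds that interfere with recruitment of the SRC2-3 coactivator peptide to VDR; plates are read after 2 h at room temperature.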
CBFb RUNX1 block – blocks binding between human CBF-beta and RUNX1 | Q01196+Q13951 | AlphaScreen CBFb-His/RUNX1-biotin binding, biochemical | Potency, µM (doses to about 59.8 µM), inactives show at the top dose activity, negative = inhibition, usual class: inhibitors | 230,000 tested, under 10 active; also: % of control where 0% means no effect
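Read-out: AlphaScreen. Format: His-CBF-beta with biotinylated RUNX1 (30 nM each) preincubated 20 min, compound 15 min, Ni-chelate plus streptavidin beads 90 min; room temperature throughout.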
KCNH2 WT inh – KCNH2 (human, wildtype) channel inhibition; Q12809; U2OS, BacMam KCNH2, thallium flux FluxOr; hits give low values; activity change, % at 1.84 µM; hit rate 0.37% among 340,000; AID 720551;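 active = maximum activity change below -70%; inconclusive = maximum activity change between -70% and -50%; inactive = maximum activity change above -50%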; also: % is scaled to controls: 0 for no effect and ±100 for the full control effect
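U2OS cells were transduced with wild-type KCNH2 virus (2.03 x 10^8 / mL) for 4 h at room temperature, then cultured overnight at 37 C. Thallium flux was read with FluxOr dye. Rate constants were normalized to DMSO controls.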
PLK1 PBD block – PLK1 (human) polo-box domain binding inhibition; hit rate 2.8% among 360,000; AID 720504; Potency, µM, without a hit: max response, negative = inhibition, hits mostly inhibitors; Plk1 PBD binding of FITC phosphopeptide, fluorescence polarization; also: potency is read from the fitted curve at half-maximal effect; series mostly up to about 57 µM; % is scaled to controls: 0 for no effect and ±100 for the full control effect; nearly all actives have a fitted effect of over 65% in size
MBNL1 CUG block – MBNL1-poly(CUG) RNA binding inhibition; Potency, µM (top dose mostly 57.5 µM), without a hit: at the highest dose activity change, negative = inhibition, actives largely listed as inhibitors; AID 2675; Q9NR56; TR-FRET MBNL1-His/biotin-(CUG)12 binding, 665/545 ratio; hit rate 0.036% among 280,000; active = well fitted inhibition curve with a large enough effect in the signal ratio, with a control signal flat, not every such curve was filed as active; inconclusive = small, poorly fitted or top-dose-only effect, or effect the other way, or a change in a side signal; inactive = no such curve, though single readings can be large or run the other way; the % refers to the signal ratio; also: potency is read from the fitted curve at half-maximal effect; % is scaled to controls: 0 for no effect and ±100 for the full control effect
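His-tagged MBNL1 binding to biotinylated (CUG)12 RNA was measured by TR-FRET using terbium anti-His antibody (0.055 ng/ul final) and streptavidin-XL665 (5 nM final). Compounds were titrated 92 nM to 58 uM; 60 min at room temperature.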
Active calls of the source: *; [ ] = remark or other dose. Unless noted, calls follow the shape of the dose curve; as a rule, active = well fitted curve in the direction sought with a large enough effect; inconclusive = small, poorly fitted or top-dose-only effect, or another doubt; inactive = no such curve, though single readings can be large; an effect the other way counts as inactive or inconclusive.

Screening COC(=O)C1=C(C(=O)OC)[C@@H]2Nc3ccccc3[C@@]23C[C@@H](C(=O)OC)N(S(=O)(=O)c2c(C)noc2C)C3=N1 returned CBFb RUNX1 block 0%[13.1 µM].
Screening COc1cccc(CNC(=O)c2ccc(NC(=O)N3CC(C)Sc4ccccc43)cc2)c1 (centres undefined) returned VDR inh 22%.
`Cc1ccc(C)c(N=Cc2cc3c(cc2[N+](=O)[O-])OCO3)c1` gave KCNH2 3.1 inh 1, VDR inh 79µM*, CBFb RUNX1 block -9%, KCNH2 WT inh -2, PLK1 PBD block -22% and MBNL1 CUG block inconclusive.
O=C(Oc1ccc(OC(=O)N2CCOCC2)cc1)c1ccccc1 was read as KCNH2 3.1 inh -20, VDR inh 2%, CBFb RUNX1 block 13%, KCNH2 WT inh -152*, PLK1 PBD block -5% and MBNL1 CUG block 2%.
Screening CCC(=O)NC1CCc2cccc(OC)c2C1 (centres undefined) returned VDR inh -4% and CBFb RUNX1 block inconclusive.
Screening COc1ccc(NC(=O)C(Cc2ccccc2)NS(=O)(=O)c2ccc(Br)s2)cc1OC (centres undefined) returned VDR inh -12%.
For CC(=O)c1ccc(S(=O)(=O)NCC(=O)NC(c2nc3ccccc3[nH]2)C(C)C)cc1 (centres undefined) the results were KCNH2 3.1 inh -24, VDR inh inconclusive, KCNH2 WT inh -6 and PLK1 PBD block 19µM*.
Screening O=C1[C@H]2CCC=C[C@H]2[C@H](c2cccc(Br)c2)N1Cc1ccccc1 returned KCNH2 3.1 inh 6, VDR inh inconclusive, CBFb RUNX1 block 12%[89.1 µM], KCNH2 WT inh 4 and PLK1 PBD block 21µM*.
For N#Cc1c(-c2ccccc2)nc(SCc2cccc(Cl)c2)[nH]c1=O the results were KCNH2 3.1 inh -4, VDR inh -9%, KCNH2 WT inh -5, PLK1 PBD block 27µM* and MBNL1 CUG block 18%.
Screening Cc1ccc(NC(=O)c2sc3nc(C)nc(N4CCN(c5ccccn5)CC4)c3c2C)c(C)c1 returned KCNH2 3.1 inh -70*, VDR inh 5%, CBFb RUNX1 block -7%, KCNH2 WT inh -8, PLK1 PBD block 3% and MBNL1 CUG block 36%.
For CC(=O)N1CCc2cc(CNS(=O)(=O)c3ccccc3C(F)(F)F)ccc21 the results were VDR inh -4%.
For Cc1noc(C)c1S(=O)(=O)N1CCc2nc(-c3ccccc3)c3c(c2C1)CO[C@@H](C)C3 the results were CBFb RUNX1 block -11%[13.1 µM].
Screening COc1cc(/C=C(\C#N)C(=O)Nc2cccc3ncccc23)ccc1O returned CBFb RUNX1 block 1% and MBNL1 CUG block 1%.
For Cc1ccc(NC(=O)c2ccc(Cn3cc(Cl)cn3)o2)c(C)c1 the results were MBNL1 CUG block 0%.
For CC(=O)N1c2ccc(S(=O)(=O)NCc3ccc(Cl)cc3)cc2CC1C (centres undefined) the results were VDR inh 5%.
For O=C(CSc1ccccc1Cl)c1ccco1 the results were KCNH2 3.1 inh -9, VDR inh inconclusive, CBFb RUNX1 block 0%, KCNH2 WT inh -15, PLK1 PBD block 21µM* and MBNL1 CUG block 0%.
Screening COc1cc(/C=C2\CC/C(=C\c3cc(OC)c(O)c(OC)c3)C2=O)cc(OC)c1O returned KCNH2 3.1 inh -5, VDR inh -14%, CBFb RUNX1 block inconclusive, KCNH2 WT inh -2 and PLK1 PBD block 4.7µM*.
For CC(=O)Nc1ccc(Sc2ncnc3scc(-c4ccccc4)c23)cc1 the results were KCNH2 3.1 inh -3, VDR inh -18%, CBFb RUNX1 block 5%, KCNH2 WT inh -4, PLK1 PBD block 6.7µM* and MBNL1 CUG block 8%.
Screening COc1ccc(-c2c(C)c3ccc(O)c(CN4CCC(C)CC4)c3oc2=O)cc1OC returned VDR inh 14%.
O=C(CSc1nnc(-c2cccc(S(=O)(=O)N3CCCCC3)c2)o1)NCCC1=CCCCC1 was read as KCNH2 3.1 inh 0, VDR inh 3%, CBFb RUNX1 block -4%, KCNH2 WT inh -7, PLK1 PBD block 21µM* and MBNL1 CUG block -2%.
CN(C)C1C(=O)C(C(N)=O)=C(O)[C@@]2(O)C(=O)C3=C(O)c4c(O)ccc(Cl)c4C(O)[C@H]3C[C@@H]12 (some centres undefined) was read as VDR inh -2% and CBFb RUNX1 block 3%.
`COc1cc(Cl)c(NC(=O)CN(C)S(=O)(=O)c2ccc3c(c2)CCCC(=O)N3)c(OC)c1` gave VDR inh -2%.
Screening CCOc1ccc(NC(=O)CN2CCN(CC(=O)Nc3cccc(F)c3)CC2)cc1 returned KCNH2 3.1 inh -85*, VDR inh 2%, CBFb RUNX1 block 3%, KCNH2 WT inh -20, PLK1 PBD block 0% and MBNL1 CUG block -1%.
Screening COc1ccc(Nc2cc(C(=O)NCc3ccccc3OC)c3ccccc3n2)cc1 returned VDR inh 10%.
Cc1ccc(Nc2nc(N)nc(CN3CCN(c4ccccc4F)CC3)n2)cc1 was read as KCNH2 3.1 inh -86*, VDR inh 21%, CBFb RUNX1 block -16%, KCNH2 WT inh 25, PLK1 PBD block 0% and MBNL1 CUG block -1%.
`Nc1cccc(N2C(=O)c3cccc4c(N)ccc(c34)C2=O)c1` gave KCNH2 3.1 inh 3, VDR inh -1%, KCNH2 WT inh 12, PLK1 PBD block 11µM* and MBNL1 CUG block inconclusive.
Screening COc1ccc(Cc2nnc(NS(=O)(=O)c3ccc(Cl)cc3)s2)cc1OC returned KCNH2 3.1 inh -4, VDR inh 1%, CBFb RUNX1 block 2%, KCNH2 WT inh -11, PLK1 PBD block 30µM* and MBNL1 CUG block -2%.
For O=C1CC(c2cccc(Cl)c2Cl)c2cc3c(cc2N1)OCCO3 (centres undefined) the results were VDR inh -6%.
